Screening data deposited in PubChem BioAssay by several laboratories.
hcDAF-12 act – activates DAF-12 receptor from parasite H. contortus; activation, % at 6.8 µM; HEK293 hcDAF-12 lit1-tk-luc reporter, luminescence; 0% DMSO, 100% Δ7-dafachronic acid; 1.4% of 370,000 active;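 active means activation above the mean of all tested compounds plus 3 SD, cut at about 5.5% in these data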;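 further: 100% = response to 3 µM Δ7-dafachronic acid high control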
PolyA inh – blocks polyadenylation in yeast reporter cells; S. cerevisiae SKY197-pL101 polyadenylation reporter, beta-gal luminescence; efflux-impaired pdr1/pdr3 knockout yeast; score 100 = 6 SD above DMSO; activity score, % at 12 µM; 0.02% of 300,000 active; AID 1875;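 active means lowest replicate activity score at least 50, where 100 means six control SD above control mean; inconclusive means lowest score under 50 but half or more replicates reach 50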;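 further: yeast exposed to compound for 9 h at 30 °C; higher score means more reporter readthrough which indicates perturbed polyadenylation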
hgDAF-12 ag – agonists of H. glycines DAF-12 nuclear receptor; HEK293 GAL4-hgDAF12 UAS-luciferase reporter, agonist luminescence; normalized to butyrate control; activation, % at 6.8 µM; 1.8% of 370,000 active; AID 687014;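 active means activation above a cutoff set at the mean of all screened compounds plus 3 SD, cut at about 10% in these data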;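 further: 0% = DMSO wells and 100% = sodium butyrate wells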
ssDAF-12 act – activators of S. stercoralis DAF-12 nuclear receptor | HEK293 ssDAF-12/GRIP1 lit1-tk-luc reporter, luminescence; % of 3 µM dafachronic acid response | activation, % at 6.8 µM | 1% of 370,000 active | AID 652126;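 active means activation above the mean over all tested compounds plus 3 SD, cut at about 0.9% in these data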;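 further: 0% = DMSO-only wells and 100% = 3 µM delta7-dafachronic acid wells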
DAX1 inh-1 – inhibitors of DAX1 repression of SF-1 activated StAR promoter. AID 652010. HEK293T StAR-luciferase reporter, SF-1/DAX-1 repression relief. 1.1% of 370,000 active. inhibition, % at 6.8 µM;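 active means inhibition above the mean over all tested compounds plus 3 SD, cut at about 3.6% in these data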;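 further: 0% = DAX-1 cells with DMSO and 100% = cells lacking DAX-1 with DMSO; higher inhibition means more luminescence from relief of DAX-1 repression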
DAX1 inh-2 – inhibits human nuclear receptor DAX1; P51843; HEK293 Gal4-DAX1 luciferase reporter, luminescence; inhibition, % at 6.75 µM; 0.99% of 340,000 active; AID 504766;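 active means inhibition above the mean over all tested compounds plus 3 SD, cut at about 4.2% in these data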;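 further: 0% = DAX1-transfected cells with DMSO and 100% = empty-vector control cells with DMSO; inhibition shows as a rise in luminescence from relieved DAX1 repression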
Target sequence (P51843 207-470 limits assumed): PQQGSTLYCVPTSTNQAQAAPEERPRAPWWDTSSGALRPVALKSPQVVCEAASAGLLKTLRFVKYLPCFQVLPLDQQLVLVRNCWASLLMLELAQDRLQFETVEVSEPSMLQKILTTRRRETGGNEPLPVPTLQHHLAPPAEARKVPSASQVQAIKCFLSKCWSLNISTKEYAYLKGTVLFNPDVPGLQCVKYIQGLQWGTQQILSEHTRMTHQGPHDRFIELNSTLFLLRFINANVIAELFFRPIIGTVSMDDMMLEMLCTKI
Active calls of the source: *; ? = inconclusive; . = no result given. Compounds with a hit are over-represented: about 4.1% of the library has one in this group of screens.

SMILES	hcDAF-12 act	PolyA inh	hgDAF-12 ag	ssDAF-12 act	DAX1 inh-1	DAX1 inh-2
Cc1ccc(NC(=O)c2cc(C)no2)cc1	1.1	-3.4	3.9	-1.1	0.9	-0.3
COc1ccc(C(=O)/C=C/c2cn(CC(O)CN3CCN(C)CC3)c3ccccc23)cc1OC (stereo not drawn)	-0.8	9.8	-1.8	-0.9	-0.5	5.0*
Cc1cc(Cl)ccc1NC(=O)/C=N/O	2.0	13.7	-1.4	-1.1	0.3	2.5
O=C(Nc1nc2ccc(F)cc2s1)C1CCCO1 (stereo not drawn)	4.6	-9.0	11.3*	0.1	4.0*	1.2
O=C(Nc1ccc(N2CCCCC2)cc1)c1ccc2ccccc2n1	4.0	13.0	9.0	-0.8	1.3	5.5*
COc1ccccc1Cc1c(C(C)(C)C)nc2c3ccccc3ccn12	0.5	.	-0.6	-1.4	-0.8	.
O=C(NCc1ccccc1)C(c1ccccc1)n1c(=O)c(-c2cc3ccccc3[nH]2)nc2ccccc21 (stereo not drawn)	3.5	.	4.1	0.3	2.1	.
CN(C)CCCN(C(=O)c1ccc(S(=O)(=O)N(C)C)cc1)c1nc2cc3c(cc2s1)OCO3	0.6	-13.4	-1.9	1.5*	-0.5	2.2
Cc1nn(-c2ccccc2)cc1/C=N/O	-0.6	5.5	4.2	-1.1	0.9	5.2*
Cc1noc(N)c1C(=O)Nc1ccc(C(C)(C)C)cc1	1.5	-10.9	12.8*	0.3	1.6	3.0
Cc1c(Cl)c([N+](=O)[O-])nn1CCCC(=O)NC1CCCCC1	0.0	23.8	2.9	-1.6	0.1	1.2
Cn1c(=O)c(Oc2ccc(Cl)cc2)c(O)c2ccccc21	1.1	19.0	-0.1	1.1*	0.6	-0.6
S=C(NN=C(c1ccccc1)c1ccccn1)N(Cc1ccccn1)Cc1ccccn1	-3.6	.	-8.6	-2.2	-6.8	-5.4
Cc1nc2ccc(C(=O)NCc3ccc4c(c3)OCO4)cc2s1	-0.4	111.7*	3.0	-1.6	1.1	0.3
COc1cc(/C=N/NC(=O)c2cccc(S(=O)(=O)N3CCCC3)c2)cc(OC)c1O	-1.6	-1.3	-1.3	-1.2	-1.3	-0.7
COc1ccccc1NC(=O)CSc1nnc(-c2ccoc2C)o1	-1.4	.	1.8	-0.1	1.8	-0.3
Cc1nn2c(-c3ccc(F)cc3)ccnc2c1Cl	-0.8	-25.8	-1.3	-0.7	0.1	0.8
CCCCNC(=O)C[C@H]1C[C@@]2(C(=O)OC)C(=C[C@H](COCc3ccccc3)O[C@@H]2C)N(Cc2ccccc2)C1=O	-2.4	.	-0.4	-1.6	-0.8	.
COc1ccc(N2C[C@@]3(O)CC[C@@H](O)[C@@H](OC)[C@@H]3[C@@]2(C)[C@H](O)CC=C(C)C)cc1	1.4	.	0.1	-0.9	-1.1	.
COc1ccc(S[C@]2(C(=O)N(C)C)CC(=O)N(c3ccc(C#N)cc3)[C@@H]2c2ccc(OC)cc2)cc1	0.6	.	0.4	-1.2	-0.6	.
Nc1nc(=O)n(C2CC(O)C(CO)O2)cc1F (stereo not drawn)	-1.2	.	-8.3	-1.0	-4.3	-4.2
O=C(CN(Cc1ccco1)C(=O)c1ccc(F)cc1)Nc1ccccc1Br	-0.9	.	-1.0	-1.5	-0.5	-0.2
COc1ccc(C(=O)Nc2ccc3ccccc3n2)cc1OC	1.9	-5.1	10.0	0.1	1.4	4.8*
Nc1ccccc1Sc1nc2ccccc2[nH]1	8.9*	10.7	0.8	-0.2	2.8	-0.1
CC(Oc1cc2oc(=O)c3c(c2cc1Cl)CCC3)C(=O)N1C[C@H]2C[C@@H](C1)c1cccc(=O)n1C2 (stereo partly drawn)	-2.5	2.9	3.2	-1.0	0.8	0.7
SMILES	hcDAF-12 act	PolyA inh	hgDAF-12 ag	ssDAF-12 act	DAX1 inh-1	DAX1 inh-2
COc1ccc(-c2cc(C(=O)N3CCCCCC3)no2)cc1OC	0.8	-11.3	10.5*	-0.5	0.4	1.0
CC(=O)Nc1sc2c(c1-c1nc(-c3ccccc3)cs1)CCN(C(C)C)C2	6.3*	.	5.8	-0.1	.	.
COc1ccc(C(=O)CSc2nnc(-c3ccc(C)cc3)o2)cc1	-0.1	-9.6	1.4	-0.6	-0.3	1.2
CC(=O)c1c(C)[nH]c(C(=O)COC(=O)CCSc2ccccc2)c1C	0.9	-9.1	-4.2	-1.4	-0.9	-0.2
CC(=O)N(C)c1ccc(NC(=O)c2ccco2)cc1	5.2	-3.1	6.8	0.2	3.8*	0.2
CCOC(=O)N(C)[C@H]1C[C@H]2c3cc(-c4ccccc4C)ccc3CCN2C[C@H]1[C@H](C)O	-5.8	.	-8.5	-1.8	-5.2	.
CCOC(=O)[C@]12CCCCC/C=C\1N(Cc1ccc(OC)cc1)C(=O)[C@H]2CC(=O)NCC1CCCCC1	-2.8	.	-0.2	-0.7	0.5	.
Clc1cccc(Cc2c(-c3cccc(Cl)c3)nc3c4ccccc4ccn23)c1	3.8	.	3.0	1.1*	0.8	.
Cc1cc(Cl)ccc1NC(=O)/N=C1/NC(=O)CS1	0.7	.	-1.1	1.1*	0.6	.
O=C(Nc1nnc([C@H]2C[C@H](O)[C@@H](CO)O2)s1)c1ccccc1F	-1.4	.	3.7	-0.8	1.2	.
O=C(CN1C(=O)CSCC1=O)Nc1ccc2c(c1)OCO2	0.8	8.4	0.6	-1.5	0.0	-0.2
COC(=O)[C@H]1C[C@@]2(n3ccc4ccccc43)c3ccccc3N(S(=O)(=O)c3ccccc3)[C@H]2N1	3.0	.	0.8	0.1	-0.7	.
Cc1cc(C)n2c(SCC#N)nnc2n1	-1.4	9.2	-2.7	-0.9	-0.8	4.6*
O=C(Nc1ccc2[nH]ncc2c1)c1ccccc1Cl	1.0	-10.7	13.2*	-1.0	1.2	-1.4
Cc1ccc(S(=O)(=O)N(CC(=O)NC2CCC(C)CC2)c2cc(C)cc(C)c2)cc1 (stereo not drawn)	1.5	.	4.2	-0.3	1.8	.
Cc1ccccc1-c1cc(=O)c2ccccc2o1	-2.7	.	0.6	-1.5	-0.2	0.8
CNC(=S)Nc1ccc([N+](=O)[O-])cc1C	-1.6	0.3	-2.1	-1.7	0.0	-0.3
CCOc1ccc2c(c1)ncn2Cc1ccccc1	0.0	-10.6	0.5	-1.4	0.6	4.7*
CCC(=O)OCCCN1CCC2(CCCCC2)C1=O	0.5	.	-0.2	-0.6	.	.
O=C(CN1CCOCC1)NNC(=S)Nc1ccccc1	-0.5	1.1	-0.4	-1.6	-0.3	6.1*
CC1=C(C(=O)c2ccccc2)C(c2ccc(O)cc2)NC(=S)N1 (stereo not drawn)	-0.3	-0.9	-1.8	-1.6	0.4	4.4*
C[C@H]1CN([C@@H](C)CO)C(=O)CCCn2cc(nn2)CO[C@@H]1CN(C)C(=O)c1ccccc1	-0.1	.	-0.2	-0.7	0.6	.
